Compounds without any hit were thinned out: in the full panel of roughly 83,000, 20% have a hit.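 For each line, cells grew in 96-well plates with the test compound present at a single concentration for 48 hours.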 A number with no mark means an inactive call. Calls of active or inactive are those of the source. How the source made its calls: active means growth percent below 10; inactive means the rest.
Assays:
Assay in all cases: NCI-60 one-dose screen, 48 h (100 = growth as untreated, 0 = no growth, -100 = all killed)
Settings in all cases: 10 µM unless noted
NCI-H23 lung = tested on: NCI-H23 lung
NCI-H226 lung = tested on: NCI-H226 lung
NCI-H322M lung = tested on: NCI-H322M lung
HOP-62 NSCLC = tested on: HOP-62 NSCLC
NCI-H460 lung = tested on: NCI-H460 lung
NCI-H522 lung = tested on: NCI-H522 lung
A549/ATCC NSCLC = tested on: A549/ATCC NSCLC
786-0 renal = tested on: 786-0 renal
COLO 205 colon = tested on: COLO 205 colon
DU-145 prostate = tested on: DU-145 prostate
K-562 leukemia = tested on: K-562 leukemia
MALME-3M melanoma = tested on: MALME-3M melanoma
MDA-MB-231 breast = tested on: MDA-MB-231 breast
RXF 393 renal = tested on: RXF 393 renal
SF-268 CNS = tested on: SF-268 CNS
SF-539 CNS = tested on: SF-539 CNS
UACC-257 melanoma = tested on: UACC-257 melanoma
M14 melanoma = tested on: M14 melanoma
HCT-15 colon = tested on: HCT-15 colon

Structure (SMILES)	growth (NCI-H23 lung)	growth (NCI-H226 lung) [%]	growth (NCI-H322M lung)	growth (HOP-62 NSCLC)	growth (NCI-H460 lung)	growth (NCI-H522 lung)	growth (A549/ATCC NSCLC)	growth (786-0 renal)	growth (COLO 205 colon)	growth (DU-145 prostate)	growth (K-562 leukemia)	growth (MALME-3M melanoma)	growth (MDA-MB-231 breast)	growth (RXF 393 renal)	growth (SF-268 CNS)	growth (SF-539 CNS)	growth (UACC-257 melanoma)	growth (M14 melanoma)	growth (HCT-15 colon)
O=[N+]([O-])c1cnc(Sc2ccncn2)c([N+](=O)[O-])c1	103%	99.6	108%	99.3%	100%	-83.1% (active)	97.6%	106%	-11.8% (active)	109%	-46.9% (active)	-53% (active)	91.1%	94.3%	101%	97.7%	-9.5% (active)	97.2%	0.0905% (active)
O=C(Nc1ccncc1)C(=O)c1cn(S(=O)(=O)c2cccc(F)c2)c2ccccc12	34%	75.8	101%	52.7%	65.4%	-12.5% (active)	67.3%	61.7%	106%	50%	23.9%	58.2%	67.4%	59.9%	75.9%	27.3%	75.6%	26.8%	25.3%
CC(=O)Oc1ccc(C2OC(c3ccc4ccccc4c3OC(C)=O)=NN2C(C)=O)c(OC(C)=O)c1 (stereo unspecified)	28.8%	15.7	24.4%	14.7%	6.03% (active)	4.49% (active)	6.76% (active)	5.71% (active)	15.9%	22.7%	4.1% (active)	8.98% (active)	39.9%	1.4% (active)	13.7%	13.9%	-28.2% (active)	3.34% (active)	34.1%
O=C(N1CCC(CN=c2cc3n(-c4ccc(Cl)cc4)c4ccccc4nc-3cc2Nc2ccc(Cl)cc2)CC1)N1CC1	-58.2% (active)	37.2	-54.3% (active)	-85.2% (active)	-71.5% (active)	-76.7% (active)	-89.4% (active)	-93.2% (active)	-59% (active)	-95.3% (active)	-66.5% (active)	-72.5% (active)	-56.9% (active)	-93.3% (active)	-63.6% (active)	-88% (active)	-94.4% (active)	-73.8% (active)	-36.8% (active)
O=C(OCCBr)c1ccc(Cl)c([N+](=O)[O-])c1	104%	126	28.6%	131%	103%	8.61% (active)	104%	102%	106%	14.6%	82.9%	97.2%	92%	132%	100%	102%	86.8%	91.8%	90.9%
CN(C)c1ccc2c(c1)/C(=N/O)c1ccccc1-2	89%	91.8	113%	92.2%	97.2%	89%	84.2%	104%	103%	105%	29.7%	87.9%	89.8%	81%	78.3%	60%	81.6%	69.7%	78.7%
Nc1nonc1-c1nc2ccccc2n1CC(=O)Nc1ccc2c(c1)COC2=O	86.3%	87.7	107%	83.8%	95.7%	61.6%	88.8%	93%	98.4%	108%	38.9%	79.4%	82.1%	93.7%	90.3%	86.5%	90.1%	72.9%	70.5%
COc1ccc(-c2nn(-c3cccc(Cl)c3)cc2C2CC(c3ccccc3)=NN2C(C)=O)cc1 (stereo unspecified)	84.2%	37.9	76.8%	-18.1% (active)	39.6%	60.9%	67.6%	72.2%	81.6%	72.2%	96.1%	46.8%	72.9%	54.4%	66.9%	50.6%	86.2%	89.2%	86%
Oc1[nH]c2ccccc2c1/C=c1/ccc2c(c1)N=C(c1cc(F)cc(F)c1)N=2	64.3%	85.4	83.1%	101%	56.9%	59.7%	66.5%	64.2%	96%	72.1%	12.8%	101%	53.8%	78.5%	80.8%	90.7%	98.7%	58.2%	31.5%

Source: PubChem BioAssay (NCI)
